Activity calls are given as the source filed them. How the source made its calls: active means hit-call score of the fitted dose curve at least 0.9, where 1 is the maximum; inactive means score below 0.9.
Columns and labels:
[1] = APR_HepG2_CellCycleArrest_24hr: Apredica 24-hour HepG2 Assay for Cell Cycle Arrest (AID 2282905); details: imaging, actives raise or lower the signal;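 further: cell cycle arrest scored as ratio of 2N to 4N nuclear DNA content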
Procedure, shortened: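 Compounds (0.39 to 200 uM, final DMSO 0.5% v/v) are applied to HepG2 cells for 24 hours; cells are then fixed, permeabilized and nuclei labeled with Hoechst 33342. Automated imaging measures DNA content, and activity is fitted in both directions against DMSO.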

[2] = APR_HepG2_NuclearSize_24hr: Apredica 24-hour HepG2 Assay for Nuclear Size (AID 2282907); details: high-content imaging, actives raise or lower the signal
Procedure, shortened: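 Nuclear size is measured by fluorescence high-content imaging of Hoechst-labelled HepG2 nuclei after 24 hr of treatment (0.39–200 uM, 0.5% DMSO). Cells are fixed in 3.7% formaldehyde before staining, and DMSO serves as the baseline for bidirectional curve fitting.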

[3] = APR_HepG2_CellLoss_24hr: Apredica 24-hour HepG2 Assay for Cell Loss (AID 2282908); details: high-content imaging;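 on AC50: fit in both directions so a hit may be cell loss or gain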
Procedure, shortened: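 Nuclear count serves as the viability measure: treated cells are fixed, permeabilized and labelled with Hoechst 33342, and six images per well are analysed to identify valid nuclei. Doses span 0.39–200 uM, and activity in either direction is scored against DMSO.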

[4] = APR_HepG2_MicrotubuleCSK_24hr: Apredica 24-hour HepG2 Assay for Microtubule CSK Stabilty (AID 2282909); details: HepG2 microtubule cytoskeleton imaging, actives raise or lower the signal
Procedure, shortened: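 Compounds were applied to HepG2 cells for 24 hours across 0.39–200 uM in duplicate, with final DMSO at 0.5% v/v. Fixed, permeabilized cells were labeled for alpha-tubulin and nuclei, and tubulin fluorescence was quantified by imaging, fitted bidirectionally against DMSO.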

[5] = APR_HepG2_MitoticArrest_24hr: Apredica 24-hour HepG2 Assay for Mitotic Arrest (AID 2282910); details: high-content imaging, actives raise or lower the signal
Procedure, shortened: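 Treatment lasted 24 hr in the human HepG2 line at 0.39–200 uM, solvent held at 0.5% DMSO. Fixed cells were stained with Hoechst 33342 and anti-phospho-histone H3, imaged at 20x, and analysed by gain- or loss-of-signal fitting against DMSO.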

[6] = APR_HepG2_MitoMembPot_24hr: Apredica 24-hour HepG2 Assay for Mitochondrial Membrane Potential (AID 2282911); details: imaging, actives raise or lower the signal
Procedure, shortened: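 HepG2 human liver cells were exposed 24 hr to compounds at 0.39–200 uM (final DMSO 0.5% v/v) in duplicate. MitoTracker Red CMXRos (250 nM, 30 min) was loaded before formaldehyde fixation; fluorescence was imaged by ArrayScan HCS and fitted bidirectionally versus DMSO.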

[7] = APR_HepG2_MitoMass_24hr: Apredica 24-hour HepG2 Assay for Mitochondrial Mass (AID 2282912); details: high-content imaging, actives raise or lower the signal
Procedure, shortened: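 After 24 hr of treatment at 0.39 to 200 uM, HepG2 cells take up 250 nM MitoTracker Red CMXRos for 30 min and are then fixed with 3.7% formaldehyde. Per-well images are quantified, and any change in either direction is scored against solvent.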

[8] = APR_HepG2_p53Act_24hr: Apredica 24-hour HepG2 Assay for p53 Activation (AID 2282913); details: high-content imaging, actives raise or lower the signal;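 further: p53 protein immunofluorescence averaged per cell in HepG2 with Hoechst nuclei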
Procedure, shortened: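 HepG2 cells exposed 24 hr to compounds at 0.39–200 uM (10 concentrations, duplicate), final DMSO 0.5% v/v. After formaldehyde fixation and Triton permeabilization, p53 was immunolabeled (sheep anti-p53, Cy5 secondary) with Hoechst 33342 nuclear counterstain, then imaged by high-content fluorescence microscopy.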

[9] = APR_HepG2_CellCycleArrest_72hr: Apredica 72-hour HepG2 Assay for Cell Cycle Arrest (AID 2282914); details: high-content imaging, actives raise or lower the signal
Procedure, shortened: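 HepG2 cells were exposed to compounds at 0.39–200 uM (0.5% v/v DMSO final, duplicates) for 72 hr, fixed in 3.7% formaldehyde, permeabilized and stained with Hoechst 33342. Nuclear DNA content was quantified by high-content imaging; gain or loss of signal was fitted bidirectionally against DMSO.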

[10] = APR_HepG2_CellLoss_72hr: Apredica 72-hour HepG2 Assay for Cell Loss (AID 2282915); details: high-content imaging
Procedure, shortened: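 HepG2 cells were exposed for 72 hr to compounds at 0.39–200 uM (ten concentrations, duplicate) in 0.5% v/v final DMSO. Nuclei were stained with Hoechst 33342 after 3.7% formaldehyde fixation, imaged at 20x, and counted; fits bidirectional versus DMSO.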

Measured: AC50

Nc1cccc(N)c1
inactive: all assays above

CC(=O)OC[C@H]1O[C@@](COC(C)=O)(O[C@H]2O[C@H](COC(C)=O)[C@@H](OC(C)=O)[C@H](OC(C)=O)[C@H]2OC(C)=O)[C@@H](OC(C)=O)[C@@H]1OC(C)=O
inactive: all assays above

CC[C@H]1OC(=O)[C@H](C)[C@@H](O[C@H]2C[C@@](C)(OC)[C@@H](O)[C@H](C)O2)[C@H](C)[C@@H](O[C@@H]2O[C@H](C)C[C@H](N(C)C)[C@H]2O)[C@](C)(O)C[C@@H](C)C(=O)[C@H](C)[C@@H](O)[C@]1(C)O
inactive: all assays above

Cn1cnc([N+](=O)[O-])c1Sc1ncnc2nc[nH]c12
active: [10] 44.8 µM
inactive: all other assays above

Cn1c(=O)c2c(ncn2C)n(C)c1=O
inactive: all assays above

CNCc1ccc(NC(=O)c2c[nH]c3c2C(=O)CCC3)cc1
active: [10] 73.7 µM
inactive: all other assays above

Fc1ccccc1[C@@H](F)COC1CCC(Nc2ncnc3[nH]ncc23)CC1 (stereo partly drawn)
active: [1] 62.3 µM | [3] 52.4 µM | [4] 78.4 µM | [9] 50.1 µM | [10] 59 µM
inactive: all other assays above

CCCN(C1CCN(C(=O)C2CCNCC2)CC1)[C@@H]1CCc2ccc(OC)cc2C1
active: [3] 100 µM | [5] 67.5 µM | [7] 100 µM | [10] 95 µM
inactive: all other assays above

CC(C)c1cccc(C(C)C)c1N1C(=O)c2ccc(O)cc2C1=O
active: [1] 6.15 µM | [3] 87.5 µM | [5] 4.05 µM | [6] 32.7 µM | [7] 164 µM | [8] 46.7 µM | [9] 7.16 µM | [10] 57.7 µM
inactive: [2] | [4]

CCCCCCCCCCCCCCCO
active: [1] 107 µM | [9] 110 µM | [10] 93.8 µM
not listed: [2]
inactive: all other assays above

CCCCCCCCCCCCc1ccccc1
not listed: [7]
inactive: all other assays above

CCCCC(CC)COC(=O)CCCCCCCCC(=O)OCC(CC)CCCC (stereo not drawn)
active: [3] 117 µM | [4] 128 µM | [5] 68.5 µM | [8] 108 µM | [9] 170 µM | [10] 100 µM
inactive: [1] | [2] | [6]

C1=CCCC=CCCC=CCC1
not listed: [7]
inactive: all other assays above

Cc1c(-c2cccnc2)c2ccccc2n1CCCCC(=O)O
not listed: [7]
inactive: all other assays above

CCc1cc(SCc2sc(-c3ccc(C(F)(F)F)cc3)nc2CN2CCN(c3ccc(OC)cc3)CC2)ccc1OCC(=O)O
active: [3] 49.7 µM | [4] 48.5 µM | [5] 55.9 µM | [8] 84 µM | [10] 39.5 µM
inactive: [1] | [6] | [7] | [9]

CC(=O)OCCC(C)C
not listed: [7]
inactive: all other assays above

NC(=O)NO
not listed: [2]
inactive: all other assays above

CC(C)CCCCCCCOC(=O)CCCCC(=O)OCCCCCCCC(C)C
not listed: [7]
inactive: all other assays above

CCN(C(=O)c1cc(C)cc(OC[C@H](C)Nc2ccncc2)c1)C(C)C
not listed: [7]
inactive: all other assays above

COc1ccc(/C=C/S(=O)(=O)NC(=O)c2ccc(C)cc2Cl)cc1
active: [1] 102 µM | [6] 14.7 µM | [10] 57.3 µM
not listed: [7]
inactive: all other assays above

Cc1ccc(O)cc1
not listed: [7]
inactive: all other assays above
